A short description of experiment [1]: HepG2 liver cancer cell viability effects, profiling panel, resazurin fluorescence, 24 h, PK04 Diversity Set (AID 1172). Note: test concentration not given here. Conditions: higher = more signal.
A short description of experiment [2]: basal S. cerevisiae growth modulation, no modifier, primary screen, OD600, strain BY4716, 24 h, basal condition (AID 1173). The conditions noted are these: OD600, 24 h, higher = more signal, called active from +8 up or from −8 down.
The nature of experiment [3]: MM1S myeloma cell viability, profiling panel, resazurin fluorescence, basal, 24 h, PK04 Diversity Set (AID 1174).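 Note: MM1S multiple myeloma cell line; test concentration not given here.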 Conditions: higher = more signal, called active from +8 up or from −8 down.
The target of experiment [4] is Dihydroorotate dehydrogenase (quinone), mitochondrial (Plasmodium falciparum (isolate 3D7)) (UniProt Q08210). The experiment can be described thus: PfDHODH enzyme inhibitors, primary screen, biochemical, C-terminal His tag, absorbance 600 nm (AID 1175).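 Note: recombinant parasite enzyme with a five histidine tag at its C terminus; test concentration not given here.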 The conditions noted are these: DCIP absorbance 600 nm, higher = more signal, called active from +8 up or from −8 down.
Dihydroorotate dehydrogenase (quinone), mitochondrial (Plasmodium falciparum (isolate 3D7)), sequence (Q08210 whole entry, looked up): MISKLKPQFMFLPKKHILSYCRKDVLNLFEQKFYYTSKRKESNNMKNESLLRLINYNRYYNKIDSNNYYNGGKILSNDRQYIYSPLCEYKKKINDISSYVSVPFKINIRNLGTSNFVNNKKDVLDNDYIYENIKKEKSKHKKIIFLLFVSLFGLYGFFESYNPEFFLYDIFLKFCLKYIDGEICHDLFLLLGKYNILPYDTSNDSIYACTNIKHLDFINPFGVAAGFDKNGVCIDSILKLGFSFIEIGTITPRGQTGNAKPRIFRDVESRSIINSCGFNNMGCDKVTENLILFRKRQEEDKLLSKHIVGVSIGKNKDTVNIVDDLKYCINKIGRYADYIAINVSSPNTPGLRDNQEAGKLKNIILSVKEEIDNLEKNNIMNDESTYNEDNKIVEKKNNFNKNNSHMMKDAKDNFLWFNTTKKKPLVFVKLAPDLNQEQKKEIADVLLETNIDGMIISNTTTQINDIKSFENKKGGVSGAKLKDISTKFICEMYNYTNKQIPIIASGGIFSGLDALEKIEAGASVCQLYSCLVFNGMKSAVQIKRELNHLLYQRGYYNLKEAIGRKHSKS

A short description of experiment [5]: P. aeruginosa biofilm formation inhibitors, primary screen, strain PAO1, LB-PBS medium, absorbance 600 nm (AID 1176). Note: test concentration not given here. Conditions: P. aeruginosa PAO1 growth/biofilm, A600, 12 h; higher = more signal.
Experiment [6] in a line: S. cerevisiae RM11-1a growth modifiers, primary screen, strain RM11-1a, OD600, basal, 24 h (AID 1177).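 Note: cultures grown under basal conditions with no added stressor; test concentration not given here.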 The conditions noted are these: OD600, 24 h, higher = more signal, called active from +8 up or from −8 down.
Experiment [7] can be described thus: E. coli acrAB mutant growth effects, primary screen, E. coli filamentation inducers, strain DRC39, OD650, 24 h (AID 1178).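 Note: growth measured as culture turbidity by optical density at 650 nm; test concentration not given here.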 Conditions: higher = more signal, called active from +8 up or from −8 down.
The nature of experiment [8]: E. coli acrAB mutant growth effects, primary screen, E. coli filamentation inducers, strain DRC39, OD650, 48 h (AID 1179).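 Note: screen aims at cell division blockers that make cells filament.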 The conditions noted are these: E. coli DRC39 delta-acrAB growth, higher = more signal, called active from +8 up or from −8 down.
Experiment [9] is described as follows: RPMI8226 myeloma cell viability, profiling panel, resazurin fluorescence, basal, 24 h, PK04 Diversity Set (AID 1180).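 Note: RPMI8826 multiple myeloma cell line at 5000 cells per well; test concentration not given here.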 Conditions: higher = more signal.
Experiment [10] concerns the target E3 ubiquitin-protein ligase XIAP (Homo sapiens) (UniProt P98170). As to the kind of experiment: XIAP binders, primary screen, biophysical, small-molecule microarray, fluorescence 635 nm (AID 1181).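 Note: score merges 667 nm emission and signal to noise over triplicate slides.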 Conditions: small-molecule microarray binding, higher = more signal.

Structures are written as SMILES. The source made the active and inactive calls. Unless noted, the rule behind the calls is not given here.

E3 ubiquitin-protein ligase XIAP (Homo sapiens), sequence (P98170 whole entry, looked up): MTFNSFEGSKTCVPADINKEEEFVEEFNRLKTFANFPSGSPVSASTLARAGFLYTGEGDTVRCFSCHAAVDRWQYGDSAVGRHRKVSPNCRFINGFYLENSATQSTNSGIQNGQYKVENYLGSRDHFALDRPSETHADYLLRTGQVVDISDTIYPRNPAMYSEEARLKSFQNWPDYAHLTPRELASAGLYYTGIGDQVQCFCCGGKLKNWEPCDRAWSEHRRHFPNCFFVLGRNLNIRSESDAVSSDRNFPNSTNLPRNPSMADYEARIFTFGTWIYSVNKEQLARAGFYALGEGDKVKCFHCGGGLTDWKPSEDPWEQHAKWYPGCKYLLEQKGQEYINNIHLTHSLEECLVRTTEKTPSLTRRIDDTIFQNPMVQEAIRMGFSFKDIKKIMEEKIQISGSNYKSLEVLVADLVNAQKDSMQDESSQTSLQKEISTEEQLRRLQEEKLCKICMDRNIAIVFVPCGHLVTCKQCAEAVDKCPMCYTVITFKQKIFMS

For `O=c1cccc(CCc2ccccc2)o1`, the z-score in [1] was -0.523; in [2], -3.45 (inactive); in experiment [3] it was -0.0074 (inactive); in experiment [5], -0.156 (inactive); in experiment [6] it was -0.259 (inactive); in experiment [7] it was -0.74 (inactive). Moreover, the z-score in experiment [8] is -0.608 (inactive); in experiment [9], -0.753. Further, the composite z-score in [4] was -1.19 (inactive); in [10], 0.273.
As for `COc1ccc(C#Cc2ccc3c(c2)[C@]2(C(=O)N3)[C@H](C(=O)NC[C@H](O)c3ccccc3)[C@H]3C(=O)O[C@H](c4ccccc4)[C@H](c4ccccc4)N3[C@@H]2c2ccccc2OCCO)cc1`, the z-score in experiment [1] is -1.62; in experiment [2], 1.32 (inactive); in experiment [3], -4.48 (inactive); in experiment [5] it was 2.4 (inactive); in experiment [6] it was 2.27 (inactive); in experiment [7] it was -0.444 (inactive). The z-score is -0.849 (inactive) in [8] and -5.2 in experiment [9]. Besides, the composite z-score in [4] was -0.0131 (inactive); in [10], 0.0297.
Take `[N-]=[N+]=Nc1ccccc1C[C@]1(C(=O)NCCN2CCOCC2)N=C(c2ccc(OCCCO)cc2)O[C@H]1c1ccccc1`: the z-score in experiment [1] was 0.224; in experiment [2], -3.1 (inactive); in experiment [3] it was -0.359 (inactive); in experiment [5] it was 0.565 (inactive); in experiment [6] it was -0.52 (inactive); in experiment [7], 0.148 (inactive). Also, the z-score is -0.338 (inactive) in experiment [8] and -0.554 in experiment [9]. The composite z-score was -0.0351 (inactive) in experiment [4] and 0.0679 in [10].
Regarding `CCCC[C@H]1OB(O)C[C@H]2C1=C(C)C[C@H]1C(=O)N(Cc3ccccc3)C(=O)[C@H]12`, the z-score was 0.589 in experiment [1]; -5.14 (inactive) in experiment [2]; 0.355 (inactive) in [3]; 0.0481 (inactive) in experiment [5]; -0.621 (inactive) in experiment [6]; 1.68 (inactive) in experiment [7]. Besides, the z-score in experiment [8] was 0.452 (inactive); in experiment [9] it was 0.156. Further, the composite z-score in [4] is -0.231 (inactive); in [10], -0.0627.
Take `CCCN1C(=O)[C@@]2(CCC(=O)OC(C)(C)C)N=C(c3ccc(OCCCO)cc3)O[C@H]2c2ccccc21`: the z-score in [1] is 0.803; in experiment [2], -1 (inactive); in experiment [3], -1.86 (inactive); in experiment [5] it was 0.717 (inactive); in experiment [6] it was 0.992 (inactive); in experiment [7], 0.923 (inactive). For the same molecule, the z-score in experiment [8] was 0.178 (inactive); in experiment [9], -3.16. Besides, the composite z-score is -0.0393 (inactive) in [4] and 0.0223 in experiment [10].
Turning to `C=CC[C@@]1(C(=O)N2CCOCC2)N=C(c2ccc(OCCCO)cc2)O[C@@H]1c1ccccc1N=[N+]=[N-]`, the z-score in experiment [1] is -0.268; in experiment [2] it was -1.24 (inactive); in experiment [3] it was -1.64 (inactive); in [5], -0.236 (inactive); in experiment [6], 0.367 (inactive); in experiment [7], 0.992 (inactive). For the same molecule, the z-score is 0.123 (inactive) in [8] and -1.33 in [9]. The composite z-score is 0.443 (inactive) in experiment [4] and 0.117 in experiment [10].
Consider `CCOC(=O)C[C@H]1[C@H](OC(=O)c2ccc(-c3ccccc3)cc2)[C@@H](NC(=O)Cc2ccc(OC)cc2)c2cc(OCCCO)ccc2N1C(=O)c1ccc2ccccc2n1`, for which the z-score in [1] was -0.458; in experiment [2], -0.533 (inactive); in experiment [3], -0.607 (inactive); in experiment [5], 0.055 (inactive); in experiment [6], -0.586 (inactive); in [7], -0.536 (inactive). In addition, the results for the z-score in experiment [8] and in experiment [9] were -0.485 (inactive) and -0.893, respectively. Also, the composite z-score in experiment [4] is -0.236 (inactive); in experiment [10], 0.091.
As to `CN(C)CCCNC(=O)[C@@]1(Cc2ccccc2I)c2ccccc2C(=O)N(Cc2ccccc2C(F)(F)F)[C@H]1c1ccc(CO)cc1`, the z-score in [1] is -6.04; in experiment [2] it was -6.8 (inactive); in [3] it was -7.53 (inactive); in experiment [5] it was 0.0993 (inactive); in [6] it was 0.653 (inactive); in experiment [7] it was -0.299 (inactive). For the same molecule, the z-score is 0.247 (inactive) in [8] and -4.01 in experiment [9]. Besides, the figures for the composite z-score in experiment [4] and in experiment [10] were 0.35 (inactive) and -0.288, respectively.
For `COCCOC(=O)N1C(=O)[C@@]2(c3cc(C#CCC(C(=O)OC)C(=O)OC)ccc31)[C@H](c1ccccc1OCCO)N1[C@H](c3ccccc3)[C@H](c3ccccc3)OC(=O)[C@H]1[C@@H]2C(=O)N1CCc2cc(OC)c(OC)cc2C1`, the z-score is 1.68 in experiment [1]; 0.983 (inactive) in experiment [2]; 1.58 (inactive) in experiment [3]; 1.45 (inactive) in experiment [5]; 1.16 (inactive) in experiment [6]; 0.252 (inactive) in [7]. Moreover, the z-score in [8] is -0.441 (inactive); in [9], 1.78. Besides, the composite z-score in experiment [4] is -0.857 (inactive); in [10] it was 0.314.
As to `C=CCNC(=O)[C@@H]1[C@H]2C(=O)O[C@H](c3ccccc3)[C@H](c3ccccc3)N2[C@H](c2ccccc2OCCO)[C@@]12C(=O)Nc1ccc(C#CC3=CCCCC3)cc12`, the z-score was -1.55 in experiment [1]; 0.556 (inactive) in experiment [2]; -2.61 (inactive) in experiment [3]; 1.55 (inactive) in experiment [5]; 1.78 (inactive) in [6]; -0.125 (inactive) in experiment [7]. Further, the z-score was -0.353 (inactive) in experiment [8] and -5 in experiment [9]. The figures for the composite z-score in experiment [4] and in experiment [10] were 0.496 (inactive) and 0.0593, respectively.
For the molecule `COc1ccc(CCNC(=O)[C@@]2(c3ccc([N+](=O)[O-])cc3)CC(=O)N(CC34CC5CC(CC(C5)C3)C4)[C@@H]2c2ccc(CO)cc2)cc1`, the z-score in experiment [1] was -1.86; in [2] it was -0.125 (inactive); in [3], -2.58 (inactive); in [5], 1.61 (inactive); in experiment [6], 0.526 (inactive); in [7] it was -0.226 (inactive). Moreover, the z-score in experiment [8] was -0.281 (inactive); in experiment [9], -2.81. Besides, the composite z-score was 0.682 (inactive) in experiment [4] and 0.0073 in [10].

The values are drawn from PubChem BioAssay.
